The values below come from the antibiotic and cytotoxicity screens of Wong et al. (2023).

Hit rate of the full screen: of about 39,000 compounds, about 1,500 (3.8%) were called active. The list comes from a sample in which actives are over-represented; it also holds similar structures and randomly drawn compounds.

The assay relates to HSkMC (human skeletal muscle cells). The assay can be described thus: cytotoxicity call (relative viability < 0.9). The conditions noted are these: 10 µM.
Take `C[C@@H]1CCCCO[C@@H](CN(C)S(=O)(=O)c2ccccc2)[C@H](C)CN([C@H](C)CO)C(=O)c2cc(NC(=O)NC3CCCCC3)ccc2O1`: the cytotoxicity call is “inactive”.
`C[C@H]1CN([C@@H](C)CO)C(=O)c2cccc(NC(=O)Nc3ccc4c(c3)OCO4)c2O[C@H]1CN(C)S(=O)(=O)c1cn(C)cn1`: the cytotoxicity call is “inactive”.
Take `C[C@@H]1CCCCO[C@@H](CN(C)C(=O)C2CCCCC2)[C@@H](C)CN([C@@H](C)CO)C(=O)c2cc(NC(=O)Cc3ccccc3)ccc2O1`: the cytotoxicity call was “inactive”.
As for `C[C@@H]1CCCCO[C@H](CN(C)Cc2ccc(Cl)c(Cl)c2)[C@@H](C)CN([C@H](C)CO)C(=O)c2cc(NC(=O)c3ccncc3)ccc2O1`, the cytotoxicity call is “inactive”.
`C[C@@H]1CN([C@H](C)CO)C(=O)c2cc(NC(=O)Nc3ccc(F)cc3)ccc2O[C@H]1CN(C)Cc1ccc(Oc2ccccc2)cc1`: the cytotoxicity call was “inactive”.
With `COc1ccc([Si](C)(C)[C@H]2[C@H](CCO)O[C@@]3(C(=O)N(Cc4ccc(N5C(=O)c6cccc7cccc5c67)cc4)c4ccccc43)[C@@H]2C)cc1`, the cytotoxicity call was “inactive”.
Take `C[C@H]1CN([C@@H](C)CO)S(=O)(=O)c2ccc(-c3ccncc3)cc2O[C@@H]1CN(C)C(=O)c1cccc(F)c1`: the cytotoxicity call is “inactive”.
`Cc1noc(C)c1S(=O)(=O)N(C)C[C@@H]1Oc2ccc(NC(=O)Cc3cn(C)c4ccccc34)cc2CC(=O)N([C@@H](C)CO)C[C@@H]1C`: the cytotoxicity call was “active”.
With `COc1ccc(S(=O)(=O)N(C)C[C@@H]2Oc3ccc(NC(=O)Nc4cccc5c4CCCC5)cc3CC(=O)N([C@@H](C)CO)C[C@@H]2C)cc1Cl`, the cytotoxicity call is “inactive”.
Next, `C[C@@H]1CCCCO[C@H](CN(C)S(=O)(=O)c2cccs2)[C@@H](C)CN([C@H](C)CO)C(=O)c2cc(NC(=O)CCC(F)(F)F)ccc2O1`: “inactive”; `CN(C)C(=O)c1cccc(-c2cccc(-c3nc(C(=O)NC4CCCCC4)cc4c3[C@@H](CCO)N([S@](=O)C(C)(C)C)C4)c2)c1`: “inactive”; `C[C@H](CO)N1C[C@H](C)[C@@H](CN(C)Cc2ccc(Oc3ccccc3)cc2)Oc2ccc(NS(=O)(=O)c3ccc(F)cc3)cc2CC1=O`: “inactive”.
With `C=CC[C@H](CC(=O)N(CCO)Cc1ccccc1)C(=O)N[C@H](COC(=O)[C@H](CC=C)NC(=O)OCC1c2ccccc2-c2ccccc21)C(C)(C)C`, the cytotoxicity call was “inactive”.
As for `C[C@@H]1CN([C@H](C)CO)C(=O)Cc2cc(NC(=O)Nc3cccc4ccccc34)ccc2O[C@H]1CN(C)Cc1ccncc1`, the cytotoxicity call is “inactive”.
Next, `CS(=O)(=O)N1[C@@H]2c3ccc(-c4ccc(F)cc4)c(=O)n3C[C@@H]2[C@@H](CO)[C@@H]1C(=O)O`: “inactive”; `C[C@H](CO)N1C[C@H](C)[C@@H](CN(C)S(=O)(=O)c2cn(C)cn2)OCCCC[C@H](C)Oc2ccc(NC(=O)Nc3ccc(C(F)(F)F)cc3)cc2C1=O`: “active”; `C[C@@H]1CN([C@@H](C)CO)C(=O)c2cc(NC(=O)Nc3ccc(C(F)(F)F)cc3)ccc2O[C@@H](C)CCCCO[C@@H]1CN(C)CC1CCCCC1`: “inactive”.
Turning to `O=C(O)CCC(=O)O`, the cytotoxicity call is “inactive”.
Regarding `C=CCC[C@H](Cc1ccc(F)cc1)C(=O)O[C@H](CNC(=O)[C@@H](CC=C)CC(=O)N[C@@H](CO)Cc1ccccc1)c1ccccc1`, the cytotoxicity call is “inactive”.
Consider `CCCCCCCCNC(C)C(O)c1ccc(SC(C)C)cc1` (stereo not drawn), for which the cytotoxicity call was “active”.
`COc1ccc(CN(C)C[C@@H]2Oc3ccc(NC(=O)C4CC4)cc3CC(=O)N([C@H](C)CO)C[C@@H]2C)cc1`: the cytotoxicity call is “inactive”.
On to `C[C@@H]1CN([C@@H](C)CO)C(=O)c2cccc(NC(=O)c3ccc(-c4nccs4)cc3)c2O[C@@H]1CN(C)Cc1ccccc1`, for which the cytotoxicity call was “inactive”.
`C[C@@H]1CCCCO[C@H](CN(C)C(=O)Cc2ccccc2)[C@@H](C)CN([C@@H](C)CO)C(=O)c2cc(NC(=O)Nc3ccc(C(F)(F)F)cc3)ccc2O1`: the cytotoxicity call is “inactive”.
Next, `CC(C)NC(=O)N(C)C[C@@H]1Oc2c(NS(=O)(=O)c3cn(C)cn3)cccc2C(=O)N([C@@H](C)CO)C[C@@H]1C`: “inactive”; `COc1ccc(C(=O)O)cc1`: “inactive”; `C[C@@H]1CN([C@@H](C)CO)C(=O)c2cccc(NS(=O)(=O)c3ccc(Cl)cc3)c2O[C@@H]1CN(C)C(=O)Nc1ccc(C(F)(F)F)cc1`: “active”.
With `NC(=O)N1C(=O)[C@H]2[C@H](C1=O)[C@H]1C=C(CCCO)[C@@H]2[C@H](c2ccc(CN3CCCC3)cc2)N1Cc1sc2ccccc2c1Cl`, the cytotoxicity call was “inactive”.
As to `C[C@@H]1CN([C@@H](C)CO)C(=O)c2c(c3ccccc3n2C)-c2ccccc2CO[C@H]1CN(C)C(=O)Nc1cccc(Cl)c1Cl`, the cytotoxicity call was “inactive”.
As for `C[C@@H]1CCCCO[C@@H](CN(C)S(=O)(=O)c2ccc(F)cc2)[C@@H](C)CN([C@@H](C)CO)C(=O)c2cc(NC(=O)Nc3ccc(F)cc3)ccc2O1`, the cytotoxicity call is “inactive”.
For the compound `O=C(NCC1CC1)c1cc2c(c(-c3cccc(-c4ccccc4F)c3)n1)[C@@H](CCO)N(C(=O)CC1CC1)C2`, the cytotoxicity call is “inactive”.
Consider `C[C@H]1CN([C@@H](C)CO)C(=O)c2cccc(NC(=O)CCCCCC(=O)Nc3ccccc3N)c2O[C@@H]1CN(C)Cc1ccc(C(F)(F)F)cc1`, for which the cytotoxicity call is “inactive”.
Regarding `C[C@H](CO)N1C[C@H](C)[C@H](CN(C)Cc2ccc(Oc3ccccc3)cc2)Oc2c(NC(=O)Nc3ccc(C(F)(F)F)cc3)cccc2C1=O`, the cytotoxicity call is “active”.
As to `C[C@@H]1CN([C@@H](C)CO)C(=O)c2cccc(NS(=O)(=O)c3ccc(F)cc3)c2O[C@H]1CN(C)S(=O)(=O)c1ccc(F)cc1`, the cytotoxicity call was “inactive”.
Take `C[C@@H]1CN([C@@H](C)CO)C(=O)Cc2cc(NC(=O)Nc3ccc(C(F)(F)F)cc3)ccc2O[C@H]1CN(C)S(=O)(=O)c1ccc(Cl)cc1`: the cytotoxicity call was “inactive”.
Next, `Cc1ccc(S(=O)(=O)Nc2ccc3c(c2)CC(=O)N([C@@H](C)CO)C[C@@H](C)[C@H](CN(C)Cc2ccc(Cl)c(Cl)c2)O3)cc1`: “inactive”; `Cc1ccc(S(=O)(=O)Nc2ccc3c(c2)C(=O)N([C@H](C)CO)C[C@@H](C)[C@@H](CN(C)Cc2ccc(-c4ccccc4)cc2)O3)cc1`: “active”.
With `C[C@H](CO)N1C[C@H](C)[C@@H](CN(C)Cc2ccc(Cl)c(Cl)c2)OCCCC[C@H](C)Oc2ccc(NS(=O)(=O)c3ccccc3)cc2C1=O`, the cytotoxicity call is “inactive”.
Next, `O=C(Cn1ccc([N+](=O)[O-])n1)n1cccn1`: “inactive”.
For the compound `C[C@@H]1CCCCO[C@@H](CN(C)C(=O)Cc2ccccc2)[C@H](C)CN([C@@H](C)CO)C(=O)c2cc(NC(=O)C3CCCCC3)ccc2O1`, the cytotoxicity call was “inactive”.
With `N[C@@H](C(=O)N[C@@H]1C(=O)N2C(C(=O)O)=C(Cl)CS[C@H]12)c1ccccc1`, the cytotoxicity call is “inactive”.
Next, `C[C@H]1CC=CC[C@@H](c2ccc3c(c2)OCO3)NC(=O)[C@H](Cc2ccccc2)N(C)C(=O)c2ccccc2O1`: “inactive”; `C[C@@H]1CN([C@H](C)CO)C(=O)c2cc(NC(=O)NC3CCCCC3)ccc2O[C@@H](C)CCCCO[C@H]1CN(C)C(=O)NC1CCCCC1`: “inactive”.
For `C[C@@H]1CN([C@@H](C)CO)C(=O)c2cccc(NC(=O)Nc3cccc4ccccc34)c2O[C@H]1CN(C)S(=O)(=O)c1ccccc1`, the cytotoxicity call was “inactive”.
`COc1ccc(S(=O)(=O)Nc2ccc3c(c2)CC(=O)N([C@@H](C)CO)C[C@@H](C)[C@H](CN(C)S(C)(=O)=O)O3)cc1`: the cytotoxicity call is “inactive”.
As for `COc1ccccc1CN(C)C[C@H]1OCc2ccccc2-c2c(n(C)c3ccccc23)C(=O)N([C@H](C)CO)C[C@@H]1C`, the cytotoxicity call was “inactive”.
Regarding `C[C@@H]1CCCCO[C@@H](CN(C)C(=O)Nc2cccc3ccccc23)[C@H](C)CN([C@H](C)CO)C(=O)c2cc(NC(=O)CCC(F)(F)F)ccc2O1`, the cytotoxicity call is “inactive”.
Next, `COC(=O)C1=C(C)NC(C)=C(C(=O)OCCCN2CCC(c3ccccc3)(c3ccccc3)CC2)[C@@H]1c1cccc([N+](=O)[O-])c1`: “active”; `COc1ccc(-c2oc3c(CC=C(C)C)c(O[C@@H]4O[C@H](CO)[C@@H](O)[C@H](O)[C@H]4O)cc(O)c3c(=O)c2O[C@@H]2O[C@@H](C)[C@H](O)[C@@H](O)[C@H]2O)cc1`: “active”; `C[C@@H]1CN([C@@H](C)CO)C(=O)Cc2cc(NC(=O)CCC(F)(F)F)ccc2O[C@H]1CN(C)Cc1ccc(Cl)c(Cl)c1`: “active”.
As for `Cc1ccc(S(=O)(=O)N(C)C[C@@H]2Oc3ccc(NS(C)(=O)=O)cc3C(=O)N([C@@H](C)CO)C[C@@H]2C)cc1`, the entry is “inactive”; as for `CCCNC(=O)N(C)C[C@@H]1Oc2cc(C#Cc3cccc(F)c3)ccc2S(=O)(=O)N([C@@H](C)CO)C[C@H]1C`, “inactive”.
Next, `COc1ccccc1-c1cccc(-c2nc(C(=O)Nc3nccs3)cc3c2[C@@H](CCO)N(C(=O)CC2CC2)C3)c1`: “inactive”; `CC(=O)CNC(=O)Cc1ccccc1`: “inactive”.
With `CCCC#Cc1cnc2c(c1)C(=O)N([C@H](C)CO)C[C@@H](C)[C@@H](CN(C)S(=O)(=O)c1cn(C)cn1)O2`, the cytotoxicity call was “inactive”.
As to `O=C(NCC[C@@H]1CC[C@H](NS(=O)(=O)c2cccc(F)c2)[C@H](CO)O1)C1CC1`, the cytotoxicity call is “inactive”.
As for `CO[C@H]1C[C@@H](O[C@@H]2/C(C)=C/C[C@@H]3C[C@@H](C[C@]4(CC[C@H](C)[C@@H](C5CCCCC5)O4)O3)OC(=O)[C@@H]3C=C(C)/C(=N/O)[C@H]4OC/C(=C\C=C\[C@@H]2C)[C@]43O)O[C@@H](C)[C@@H]1O`, the cytotoxicity call was “inactive”.
For `Cc1cc(OCCCS(C)(=O)=O)cc(C)c1-c1cccc(COc2ccc3c(c2)OC[C@H]3CC(=O)O)c1`, the cytotoxicity call is “active”.
Next, `CC1OC(OC2C(O)CC(OC3C(O)CC(OC4CCC5(C)C(CCC6C5CC(O)C5(C)C(C7=CC(=O)OC7)CCC65O)C4)OC3C)OC2C)CC(O)C1O` (stereo not drawn): “active”; `C[C@H](CCC(=O)O)[C@H]1CC[C@H]2[C@@H]3CC=C4C[C@@H](O)CC[C@]4(C)[C@H]3CC[C@]12C` [3beta-HYDROXYCHOL-5-ENIC ACID ]: “inactive”.
As to `C[C@H](CO)N1C[C@H](C)[C@H](CN(C)Cc2ccc3c(c2)OCO3)Oc2ccc(NC(=O)Nc3ccc(C(F)(F)F)cc3)cc2CC1=O`, the cytotoxicity call was “inactive”.
For `COc1ccc2cc(-c3cc(-c4cc(Cl)cc(Cl)c4)nn3[C@@H](C)c3ccc(C(=O)NCCC(=O)O)cc3)ccc2c1`, the cytotoxicity call is “active”.
Consider `C[C@@H]1CCCCO[C@@H](CN(C)Cc2ccc(C(=O)O)cc2)[C@@H](C)CN([C@H](C)CO)C(=O)c2cc(NC(=O)CCC(F)(F)F)ccc2O1`, for which the cytotoxicity call is “inactive”.
Consider `CC(C)[C@H]1CC[C@@H](C)C[C@@H]1NC(=O)c1cccc2ccccc12`, for which the cytotoxicity call was “inactive”.
With `Cc1cc(C(=O)Nc2cccc3c2O[C@@H](CN(C)Cc2ccc(Oc4ccccc4)cc2)[C@H](C)CN([C@H](C)CO)C3=O)n(C)n1`, the cytotoxicity call is “inactive”.
Consider `CN1C(=O)[C@@H]2[C@H](N=CN2CCCO)N(C)C1=O`, for which the cytotoxicity call was “inactive”.
Turning to `C[C@@H]1CN([C@@H](C)CO)C(=O)c2cc(NC(=O)Nc3ccc(F)cc3)ccc2O[C@@H](C)CCCCO[C@@H]1CN(C)Cc1ccc2c(c1)OCO2`, the cytotoxicity call is “inactive”.
`C[C@H](CO)N1C[C@H](C)[C@@H](CN(C)Cc2ccc(-c3ccccc3)cc2)Oc2ccc(NS(=O)(=O)c3ccc(Cl)cc3)cc2C1=O`: the cytotoxicity call was “active”.
Take `C[C@@H]1CN([C@H](C)CO)C(=O)c2c(c3ccccc3n2C)-c2ccccc2CO[C@H]1CN(C)Cc1ccc2c(c1)OCO2`: the cytotoxicity call is “inactive”.
